# About 79,000 compounds went through this panel and 15% of them were active in at least one assay; those are over-represented in the sample as a whole. Unmarked numbers belong to inactive results. Activity calls are given as the source filed them. Rule as the data show it: active = growth inhibition above about 70%; inactive = the rest.
# Legend:
# [1] = NCI Yeast Anticancer Drug Screen. Data for the rad50 strain (AID 155);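 also: 0% = growth of vehicle-only cultures of the same strain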; conditions: S. cerevisiae rad50 strain growth inhibition, active compounds read high
# How it was run: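 Yeast carrying a defined DNA repair defect were exposed to test compounds, and growth was compared with vehicle-treated controls to give percent inhibition.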
# [2] = NCI Yeast Anticancer Drug Screen. Data for the mec2-1 strain (AID 157); conditions: S. cerevisiae mec2-1 strain, active compounds read high
# How it was run: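 Using mec2-1 yeast: add compound, measure growth, express inhibition versus vehicle-treated cultures.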
# [3] = NCI Yeast Anticancer Drug Screen. Data for the sgs1 mgt1 strain (AID 161);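 also: 0% = growth of cultures given vehicle only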; conditions: S. cerevisiae sgs1 mgt1 strain, active compounds read high
# How it was run: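 Growth of a repair-deficient yeast mutant was monitored after compound treatment and expressed as inhibition relative to vehicle-treated cultures.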
# [4] = NCI Yeast Anticancer Drug Screen. Data for the cln2 rad14 strain (AID 165);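 also: 0% = growth equal to vehicle treated cultures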; conditions: S. cerevisiae cln2 rad14 strain, active compounds read high
# How it was run: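 Yeast strain cln2 rad14, bearing defects in cell cycle control and DNA repair, serves as the test system; values reflect growth inhibition compared with vehicle.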
# [5] = NCI Yeast Anticancer Drug Screen. Data for the bub3 strain (AID 167); conditions: S. cerevisiae bub3 mutant strain, active compounds read high
# How it was run: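 Compounds were applied to a genetically altered yeast strain carrying a cell-cycle control defect. Growth inhibition was scored against vehicle-treated controls.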
# [6] = NCI Yeast Anticancer Drug Screen. Data for the mlh1 rad18 strain (AID 175); conditions: S. cerevisiae mlh1 rad18 strain growth inhibition, active compounds read high
# How it was run: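 Steps: expose repair-defective yeast to compound; measure growth; express inhibition against vehicle-treated controls.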
# [7] = at 5.0 µM (retest, dose inferred, filed as 0.5)
# [8] = at 50.0 µM (retest, dose inferred, filed as 5.0)
Structure (SMILES),"growth inhibition [1, 7] [%]","growth inhibition [1, 8]",growth inhibition ([1]; at 50.0 µM),"growth inhibition [2, 7]","growth inhibition [2, 8]",growth inhibition ([2]; at 50.0 µM),"growth inhibition [3, 7]","growth inhibition [3, 8]",growth inhibition ([3]; at 50.0 µM),"growth inhibition [4, 7]","growth inhibition [4, 8]",growth inhibition ([4]; at 50.0 µM),"growth inhibition [5, 7] [%]","growth inhibition [5, 8]",growth inhibition ([5]; at 50.0 µM),"growth inhibition [6, 7]","growth inhibition [6, 8]",growth inhibition ([6]; at 50.0 µM)
Cc1[nH]c2ccccc2c1/C=C1\C(=O)C2CCC1C2 (stereo not given),-7,75% (active),95.4% (active),-4%,73% (active),34.6%,-6%,92% (active),71.3% (active),-4%,38%,45.4%,-16,80% (active),39%,-14%,80% (active),86.9% (active)
C(C#Cc1ccccc1)#CCc1ccccc1,2,17%,19%,7%,16%,28.9%,1%,39%,54.6%,1%,7%,6.5%,1,13%,47.2%,-1%,21%,74.1% (active)
O=C1/C(=C/O)CCc2c1ccc1ccccc21,15,98% (active),98.4% (active),9%,99% (active),99% (active),-9%,98% (active),99.1% (active),6%,99% (active),97.7% (active),10,98% (active),98.9% (active),17%,98% (active),96.2% (active)
c1ccc(-c2cnc3nc4ccccc4nc3n2)cc1,-7,89% (active),94.9% (active),4%,76% (active),50.6%,12%,73% (active),95.8% (active),-11%,3%,36.5%,16,77% (active),92% (active),7%,93% (active),89.5% (active)
Cc1ccc(S(=O)(=O)n2c3c(c4ccccc42)CCN2C(=O)C(S(=O)(=O)c4ccccc4)=CCC32)cc1 (stereo not given),65,97% (active),94.6% (active),71% (active),98% (active),95.7% (active),74% (active),98% (active),97.5% (active),71% (active),98% (active),97.9% (active),29,97% (active),97.5% (active),78% (active),97% (active),95.8% (active)
